Measurements as given in the supplement of paper PMC8728848.
This excerpt belongs to a sample that is enriched for the strongest signals.

Columns and labels:
Test in all cases: glycan array binding signal (z-score within array); higher = stronger binding
Details in all cases: glycan notation: IUPAC condensed, linker removed
[1] = biological target: Glc(a1-6)Glc(a1-6)Glc(a1-6)Glc
Outline: (§1)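 Glycan array data came from 3228 arrays in the Consortium for Functional Glycomics database, and only arrays with an available protein sequence were kept. Glycan names were put into IUPAC-condensed notation, and columns mapping to the same glycan were averaged. The binding signal is a within-array Z-score, averaged across arrays of one protein sequence run at different concentrations or buffers and across linkers. A negative Z-score can be read as non-binding.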

[2] = biological target: GlcNAc(b1-2)Gal(b1-3)GalNAc
Outline: as §1

[3] = biological target: GlcNAc(b1-3)Gal(b1-4)GlcNAc(b1-3)Gal(b1-4)GlcNAc(b1-3)Gal(b1-4)GlcNAc(b1-2)Man(a1-3)[GlcNAc(b1-3)Gal(b1-4)GlcNAc(b1-3)Gal(b1-4)GlcNAc(b1-3)Gal(b1-4)GlcNAc(b1-2)Man(a1-6)]Man(b1-4)GlcNAc(b1-4)[Fuc(a1-6)]GlcNAc
Outline: as §1

[4] = biological target: GlcNAc(b1-3)Gal(b1-4)GlcNAc(b1-3)Gal(b1-4)GlcNAc(b1-3)Gal(b1-4)GlcNAc(b1-2)[GlcNAc(b1-3)Gal(b1-4)GlcNAc(b1-3)Gal(b1-4)GlcNAc(b1-3)Gal(b1-4)GlcNAc(b1-6)]Man(a1-6)[GlcNAc(b1-3)Gal(b1-4)GlcNAc(b1-3)Gal(b1-4)GlcNAc(b1-3)Gal(b1-4)GlcNAc(b1-2)Man(a1-3)]Man(b1-4)GlcNAc(b1-4)[Fuc(a1-6)]GlcNAc
Outline: as §1

[5] = biological target: GlcNAc(b1-3)Gal(b1-4)GlcNAc(b1-3)Gal(b1-4)GlcNAc(b1-3)Gal(b1-4)GlcNAc(b1-3)Gal(b1-4)GlcNAc(b1-2)[GlcNAc(b1-3)Gal(b1-4)GlcNAc(b1-3)Gal(b1-4)GlcNAc(b1-3)Gal(b1-4)GlcNAc(b1-3)Gal(b1-4)GlcNAc(b1-6)]Man(a1-6)[GlcNAc(b1-3)Gal(b1-4)GlcNAc(b1-3)Gal(b1-4)GlcNAc(b1-3)Gal(b1-4)GlcNAc(b1-3)Gal(b1-4)GlcNAc(b1-2)Man(a1-3)]Man(b1-4)GlcNAc(b1-4)[Fuc(a1-6)]GlcNAc
Outline: as §1

GlcNAc(b1-3)GalNAc = biological target: GlcNAc(b1-3)GalNAc
Outline: as §1

GlcNAc(b1-3)Man = biological target: GlcNAc(b1-3)Man
Outline: as §1

[6] = biological target: GlcNAc(b1-3)[GlcNAc(b1-6)]GalNAc
Outline: as §1

[7] = biological target: GlcNAc(b1-4)GlcNAc(b1-4)GlcNAc(b1-4)GlcNAc(b1-4)GlcNAc(b1-4)GlcNAc
Outline: as §1

Kdn(a2-3)Gal(b1-3)GlcNAc = biological target: Kdn(a2-3)Gal(b1-3)GlcNAc
Outline: as §1

Man(a1-2)Man(a1-3)Man = biological target: Man(a1-2)Man(a1-3)Man
Outline: as §1

[8] = biological target: Neu5Ac(a2-3)Gal(b1-4)GlcNAc(b1-2)Man(a1-3)[Neu5Ac(a2-3)Gal(b1-4)GlcNAc(b1-2)Man(a1-6)]Man(b1-4)GlcNAc(b1-4)GlcNAc
Outline: as §1

[9] = biological target: Neu5Ac(a2-3)Gal(b1-4)GlcNAc(b1-3)Gal(b1-3)GlcNAc
Outline: as §1

[10] = biological target: Neu5Ac(a2-3)Gal(b1-4)GlcNAc(b1-3)Gal(b1-4)GlcNAc
Outline: as §1

[11] = biological target: Neu5Ac(a2-3)Gal(b1-4)GlcNAc(b1-3)GalNAc
Outline: as §1

[12] = biological target: Neu5Ac(a2-3)Gal(b1-4)[Fuc(a1-3)]GlcNAc(b1-6)[Gal(b1-3)]GalNAc
Outline: as §1

[13] = biological target: Neu5Ac(a2-3)[GalNAc(b1-4)]Gal(b1-4)GlcNAc(b1-3)GalNAc
Outline: as §1

[14] = biological target: Neu5Ac(a2-6)Gal(b1-3)GlcNAc(b1-3)[Gal(b1-4)GlcNAc(b1-6)]Gal(b1-4)Glc
Outline: as §1

[15] = biological target: Neu5Ac(a2-6)Gal(b1-4)GlcNAc(b1-3)Gal(b1-4)GlcNAc(b1-3)Gal(b1-4)GlcNAc
Outline: as §1

[16] = biological target: Neu5Ac(a2-6)Gal(b1-4)GlcNAc(b1-3)Gal(b1-4)GlcNAc(b1-3)Gal(b1-4)GlcNAc(b1-2)Man(a1-3)[Neu5Ac(a2-6)Gal(b1-4)GlcNAc(b1-3)Gal(b1-4)GlcNAc(b1-3)Gal(b1-4)GlcNAc(b1-2)Man(a1-6)]GalNAc
Outline: as §1

[17] = biological target: Neu5Ac(a2-6)Gal(b1-4)GlcNAc(b1-3)Gal(b1-4)GlcNAc(b1-3)[Neu5Ac(a2-6)Gal(b1-4)GlcNAc(b1-3)Gal(b1-4)GlcNAc(b1-6)]GalNAc
Outline: as §1

[18] = biological target: Neu5Ac(a2-6)Gal(b1-4)GlcNAc(b1-6)[Gal(b1-3)GlcNAc(b1-3)]Gal(b1-4)Glc
Outline: as §1

[19] = biological target: Neu5Ac(a2-6)GalNAc(b1-4)GlcNAc
Outline: as §1

[20] = biological target: Neu5Ac(a2-8)Neu5Ac(a2-3)Gal(b1-4)GlcNAc
Outline: as §1

[21] = biological target: Neu5Ac(a2-8)Neu5Ac(a2-8)Neu5Ac
Outline: as §1

[22] = biological target: Neu5Gc(a2-3)Gal(b1-4)GlcNAc(b1-3)Gal(b1-4)GlcNAc(b1-2)Man(a1-3)[Neu5Gc(a2-3)Gal(b1-4)GlcNAc(b1-3)Gal(b1-4)GlcNAc(b1-2)Man(a1-6)]Man(b1-4)GlcNAc(b1-4)GlcNAc
Outline: as §1

B1: PkBDPgamma (Plasmodium knowlesi) (protein)
chain: SAINQIFLQNNVMDKCNDKRKRGERDWDCPTEKDVCIPDRRYQLCMMEITNLVDTDTHFHSDIIFRKSYSRRRLIYDVGGRGDLLLKKYNNVYSEDLCKDIKWSLQDFGDIIMGTDMEGIGYSLVVQNNLRSIFGTGTSAELDRKKWWNDHKKDIWKAMILSVKEKNRYSAWNCKEDVQIKVEPQIYRWIREWGRDYMSEFREQRRKLNEKCEDKLYYSTMLICTLPPCNNACKSYDEWITGKKKQWDVLSTKFSSVKKAQKIETENIARAYDILKQELNGFNEVTFENEINKRDKLYNYFCVCIVQEARKNTQENVKNVGSGVESKAPSSNPINEAVKSSSGEGKVQEDSAHRSVNEGEGKSSTNEADPGSQPGAAASGGGSGGGTGGGVDLAPQMLRELQETNAALQDVRELLRQQVKEITFLKNTVMECDACGGPLDRNLPPLAPLGPTGGWSHPQFEK
- glycan array binding signal (z-score) [1]: 0.897
- glycan array binding signal (z-score) [2]: -0.401
- glycan array binding signal (z-score) [3]: 0.128
- glycan array binding signal (z-score) [4]: -0.196
- glycan array binding signal (z-score) [5]: 2.27
- glycan array binding signal (z-score) (GlcNAc(b1-3)GalNAc): -0.356
- glycan array binding signal (z-score) (GlcNAc(b1-3)Man): -0.084
- glycan array binding signal (z-score) [6]: -0.331
- glycan array binding signal (z-score) [7]: -0.371
- glycan array binding signal (z-score) (Kdn(a2-3)Gal(b1-3)GlcNAc): -0.196
- glycan array binding signal (z-score) (Man(a1-2)Man(a1-3)Man): -0.276
- glycan array binding signal (z-score) [8]: 0.46
- glycan array binding signal (z-score) [9]: -0.241
- glycan array binding signal (z-score) [10]: 0.522
- glycan array binding signal (z-score) [11]: -0.073
- glycan array binding signal (z-score) [12]: 0.362
- glycan array binding signal (z-score) [13]: -0.323
- glycan array binding signal (z-score) [14]: -0.324
- glycan array binding signal (z-score) [15]: 0.015
- glycan array binding signal (z-score) [16]: 0.405
- glycan array binding signal (z-score) [17]: 0.922
- glycan array binding signal (z-score) [18]: 1.24
- glycan array binding signal (z-score) [19]: -0.045
- glycan array binding signal (z-score) [20]: 0.25
- glycan array binding signal (z-score) [21]: -0.324
- glycan array binding signal (z-score) [22]: 20.7
